# The supplement of paper PMC8728848
# The entries come from a sample that favours the strongest signals as a whole.
# Columns and labels:
# Assay in all cases: glycan array binding signal (z-score within array); higher = stronger binding
# Details in all cases: glycan notation: IUPAC condensed, linker removed
# [1] = target: Fuc(a1-2)Gal(b1-4)Glc
# Summary of the method: (§1)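 The Consortium for Functional Glycomics database supplied 3228 glycan arrays, of which those lacking an available protein sequence were dropped. The binding signal, a within-array Z-score, was averaged across arrays of the same protein sequence and across linkers. Negative scores can be read as non-binding.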
# [2] = target: Fuc(a1-2)Gal(b1-4)GlcNAc(b1-3)Gal(b1-4)GlcNAc
# Summary of the method: as §1
# [3] = target: Fuc(a1-2)Gal(b1-4)[Fuc(a1-3)]GlcNAc
# Summary of the method: as §1
# [4] = target: Fuc(a1-2)[GalNAc(a1-3)]Gal(b1-4)[Fuc(a1-3)]GlcNAc
# Summary of the method: as §1
# [5] = target: Fuc(a1-3)[Gal(b1-4)]GlcNAc(b1-4)Gal(b1-4)[Fuc(a1-3)]GlcNAc(b1-4)Gal(b1-4)[Fuc(a1-3)]GlcNAc
# Summary of the method: as §1
# [6] = target: Gal(a1-3)GalNAc
# Summary of the method: as §1
# [7] = target: Gal(b1-3)GlcNAc(b1-3)Gal(b1-4)Glc
# Summary of the method: as §1
# [8] = target: Gal(b1-3)GlcNAc(b1-3)Gal(b1-4)GlcNAc
# Summary of the method: as §1
# [9] = target: Gal(b1-3)[Fuc(a1-4)]GlcNAc(b1-3)Gal(b1-4)[Fuc(a1-3)]GlcNAc
# Summary of the method: as §1
# [10] = target: Gal(b1-3)[Neu5Ac(a2-6)]GalNAc
# Summary of the method: as §1
# [11] = target: Gal(b1-3)[Neu5Ac(a2-6)]GlcNAc(b1-6)Gal(b1-4)Glc
# Summary of the method: as §1
# [12] = target: Gal(b1-4)GlcNAc
# Summary of the method: as §1
# [13] = target: Gal(b1-4)GlcNAc(b1-3)[Gal(b1-4)GlcNAc(b1-6)]GalNAc
# Summary of the method: as §1
# [14] = target: Gal3S(b1-3)GlcNAc
# Summary of the method: as §1
# [15] = target: Gal3S6S(b1-4)GlcNAc
# Summary of the method: as §1
# [16] = target: GlcNAc(b1-3)Gal(b1-3)GalNAc
# Summary of the method: as §1
# [17] = target: GlcNAc(b1-3)[GlcNAc(b1-6)]GlcNAc(b1-4)GlcNAc
# Summary of the method: as §1
# [18] = target: Neu5Ac(a2-3)Gal(b1-3)GalNAc
# Summary of the method: as §1
# [19] = target: Neu5Ac(a2-3)Gal(b1-3)GalNAc(b1-3)Gal(b1-4)GlcNAc
# Summary of the method: as §1
# [20] = target: Neu5Ac(a2-3)Gal(b1-3)[Fuc(a1-4)]GlcNAc(b1-3)Gal(b1-4)[Fuc(a1-3)]GlcNAc
# Summary of the method: as §1
# [21] = target: Neu5Ac(a2-3)Gal6S(b1-4)[Fuc(a1-3)]GlcNAc
# Summary of the method: as §1
# [22] = target: Neu5Ac(a2-3)[GalNAc(b1-4)]Gal(b1-4)Glc
# Summary of the method: as §1
# [23] = target: Neu5Ac(a2-8)Neu5Ac
# Summary of the method: as §1
# [24] = target: Fuc(a1-2)Gal(b1-4)[Fuc(a1-3)]GlcNAc(b1-3)Gal(b1-4)[Fuc(a1-3)]GlcNAc
# Summary of the method: as §1
# [25] = target: Fuc(a1-2)GlcNAc
# Summary of the method: as §1
# [26] = target: Fuc(a1-2)[GalNAc(b1-3)]Gal
# Summary of the method: as §1
# [27] = target: Fuc(a1-3)[Gal(b1-4)]GlcNAc(b1-4)Gal(b1-4)[Fuc(a1-3)]GlcNAc
# Summary of the method: as §1
# [28] = target: Fuc(b1-3)GlcNAc
# Summary of the method: as §1
# [29] = target: Gal(a1-3)Gal(b1-4)GlcNAc
# Summary of the method: as §1
# [30] = target: Gal(b1-3)[Fuc(a1-4)]GlcNAc
# Summary of the method: as §1
# [31] = target: Gal(b1-4)GalNAc(a1-3)[Fuc(a1-2)]Gal(b1-4)GlcNAc
# Summary of the method: as §1
# [32] = target: Gal(b1-4)Glc6S
# Summary of the method: as §1
# [33] = target: Gal(b1-4)GlcNAc(b1-2)Man(a1-3)[Gal(b1-4)GlcNAc(b1-2)Man(a1-6)]Man(b1-4)GlcNAc(b1-4)GlcNAc
# Summary of the method: as §1
# [34] = target: Gal(b1-4)GlcNAc(b1-6)[Gal(b1-3)]GalNAc
# Summary of the method: as §1
# [35] = target: Gal3S(b1-4)Glc
# Summary of the method: as §1
# [36] = target: Gal3S(b1-4)GlcNAc6S
# Summary of the method: as §1
# [37] = target: Gal3S6S(b1-4)GlcNAc6S
# Summary of the method: as §1
# [38] = target: Gal6S(b1-4)Glc6S
# Summary of the method: as §1
# [39] = target: GlcNAc(b1-3)Gal
# Summary of the method: as §1
# [40] = target: Neu5Ac(a2-3)Gal(b1-4)[Fuc(a1-3)]GlcNAc(b1-3)Gal
# Summary of the method: as §1
# [41] = target: Neu5Ac(a2-3)Gal(b1-4)[Fuc(a1-3)]GlcNAc(b1-3)Gal(b1-4)[Fuc(a1-3)]GlcNAc(b1-3)Gal(b1-4)[Fuc(a1-3)]GlcNAc
# Summary of the method: as §1
# [42] = target: Neu5Ac(a2-8)Neu5Ac(a2-8)Neu5Ac(a2-3)[GalNAc(b1-4)]Gal(b1-4)Glc
# Summary of the method: as §1
binder,measurement,setting,value
"CTMLA2 (Anopheles gambiae), Q7Q7F8 (protein) MNLMITILIAVITVVRGDLSVPKTVDDILQQNPCLCPCKPFEEKEYFIPISRTSDWFGAVAYCHSVGMELAEVLNEDEARAMGEVIAEEESDSDDEFYWIGANDLGVQGTYRWALAGRPVLYSQWAAGEPNHARGENGQQPAERCVAVAMDKYEWNDFQCTQQKPFICQQFRKH",glycan array binding signal (z-score),[1],0.14
same,glycan array binding signal (z-score),[2],-0.253
same,glycan array binding signal (z-score),[3],-0.269
same,glycan array binding signal (z-score),[4],0.192
same,glycan array binding signal (z-score),[5],-0.011
same,glycan array binding signal (z-score),[6],0.077
same,glycan array binding signal (z-score),[7],4.14
same,glycan array binding signal (z-score),[8],-0.58
same,glycan array binding signal (z-score),[9],-0.224
same,glycan array binding signal (z-score),[10],-0.277
same,glycan array binding signal (z-score),[11],-0.49
same,glycan array binding signal (z-score),[12],-0.338
same,glycan array binding signal (z-score),[13],0.036
same,glycan array binding signal (z-score),[14],1.6
same,glycan array binding signal (z-score),[15],1.36
same,glycan array binding signal (z-score),[16],1.18
same,glycan array binding signal (z-score),[17],0.928
same,glycan array binding signal (z-score),[18],-0.51
same,glycan array binding signal (z-score),[19],0.102
same,glycan array binding signal (z-score),[20],-0.129
same,glycan array binding signal (z-score),[21],-0.274
same,glycan array binding signal (z-score),[22],-0.435
same,glycan array binding signal (z-score),[23],-0.246
"DCIR (Homo sapiens), Q9UMR7 (protein) MTSEITYAEVRFKNEFKSSGINTASSAASKERTAPHKSNTGFPKLLCASLLIFFLLLAISFFIAFVIFFQKYSQLLEKKTTKELVHTTLECVKKNMPVEETAWSCCPKNWKSFSSNCYFISTESASWQDSEKDCARMEAHLLVINTQEEQDFIFQNLQEESAYFVGLSDPEGQRHWQWVDQTPYNESSTFWHPREPSDPNERCVVLNFRKSPKRWGWNDVNCLGPQRSVCEMMKIHL",glycan array binding signal (z-score),[1],-0.479
same,glycan array binding signal (z-score),[24],-0.367
same,glycan array binding signal (z-score),[25],-0.484
same,glycan array binding signal (z-score),[26],-0.31
same,glycan array binding signal (z-score),[27],0.076
same,glycan array binding signal (z-score),[28],-0.551
same,glycan array binding signal (z-score),[29],0.183
same,glycan array binding signal (z-score),[30],-0.359
same,glycan array binding signal (z-score),[31],-0.129
same,glycan array binding signal (z-score),[32],0.19
same,glycan array binding signal (z-score),[33],4.96
same,glycan array binding signal (z-score),[34],-0.161
same,glycan array binding signal (z-score),[35],-0.426
same,glycan array binding signal (z-score),[36],5.68
same,glycan array binding signal (z-score),[37],7.43
same,glycan array binding signal (z-score),[38],4.52
same,glycan array binding signal (z-score),[39],-0.245
same,glycan array binding signal (z-score),[40],-0.071
same,glycan array binding signal (z-score),[41],-0.372
same,glycan array binding signal (z-score),[42],-0.052
